Laboratory results as given in PubChem BioAssay AID449762 (Southern Research Specialized Biocontainment Screening …, 2010).
The whole screen tested about 330,000 compounds, of which about 1,900 (0.58%) were called active. Inconclusive results (about 4%) are left out. Not all results are given here. Potency and affinity values are given separately. Values without a mark were called inactive. No stated cut-off is given here; in the data, inconclusive means inhibition above about 70% without an active follow-up result; inactive means below that.

Experiment: M. tuberculosis growth inhibition, HTS (AID 449762);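 further: bacterial growth assessed after seven days of incubation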
Details: M. tuberculosis H37Rv growth inhibition, 7H9 media; at 25 µM; hits give high values

SMILES | inhibition [%]
O=C(NCCNC(=O)c1ccc(Cl)cc1Cl)c1ccccn1 | 0.45
CCCc1cc(=O)[nH]c(SCC(=O)N2c3ccccc3NC(=O)C2(C)C)n1 | 3.32
CC1=C(C(=O)N2CCOCC2)C(c2cc(C)cs2)NC(=O)N1 (configuration not stated) | 2.64
Cc1ccc(F)cc1NC(=O)COC(=O)c1ccc2ncsc2c1 | -5.07
c1ccc(C[C@H]2CN=C(Nc3ccccc3)N2CCC2CCCC2)cc1 | 30
c1ccc(C[C@H]2CN=C(Nc3ccccc3)N2CCCC2CCCCC2)cc1 | 22.3
O=C(O)C(Cc1c[nH]c2ccccc12)NS(=O)(=O)c1cccc(Cl)c1Cl (configuration not stated) | -3.04
Cc1ccc(NC(=O)CN(C)CC(=O)Nc2sc3c(c2C(N)=O)CCC3)cc1 | 66.6
COc1ccc(NC(=O)CN(C)CC(=O)Nc2sc3c(c2C#N)CCC3)cc1 | -8.9
CC(=O)OC(c1nc2ccccc2c(=O)n1C1CC2(OC1=O)c1ccccc1N1C(=O)C(C)(C)N(O)C12)C(C)C (configuration not stated) | -6.29
Cc1ccc(N2C(=O)NC(=O)/C(=C/C=C/c3ccco3)C2=O)cc1 | 53.8
Cc1ccc(N2C(=O)NC(=O)/C(=C\C=C\c3ccco3)C2=O)cc1 | -4.11
Cc1cc(NC(=O)CSCC(=O)N(C)Cc2ccc(F)cc2)no1 | -22.2
Fc1ccc(-c2csc3ncnc(Nc4ccc(N5CCOCC5)cc4)c23)cc1 | 28.8
Cc1ccc(-c2csc3ncnc(Nc4ccc(C(=O)O)cc4)c23)cc1 | 6.21
O=C1c2cccc3c([N+](=O)[O-])c(O)cc(c23)C(=O)N1Nc1ccccc1 | -8.23
O=C(Nc1ccccc1)NC1CCCCC1 | 7.91
CCC(=O)N1c2ccc(S(=O)(=O)NCc3ccccc3)cc2CC1C (configuration not stated) | 3.62
COc1nc(-c2ccccc2)cc(-c2ccccc2)n1 | 11.4

SMILES | inhibition [%]
COc1ccc(-c2cc(-c3ccccc3)nc(NN)n2)cc1OC | 2.81
CC(C)Cn1c(SCC(=O)N2CCc3ccccc3C2)nc2cc(Cl)ccc2c1=O | -3.67
CCCCN(CC)CCNC(=O)c1cn(C)c(=O)c2c1c1ccccc1n2C | -0.73
Cc1cc(C)n2nc(CCc3ccccc3)nc2n1 | 0.58
CCCCC(=O)NNC(=S)NC(=O)c1cccc([N+](=O)[O-])c1 | 29
CCCCCCCC(=O)NNC(=O)c1ccc([N+](=O)[O-])cc1 | 3.14
COc1ccc2oc(=O)c(C(=O)NCc3ccc(C)cc3)cc2c1 | -2.24
COc1cc2c(cc1OC)C1=C(C#N)CCC(=O)N1CC2 | 7.82
Cc1cc(C)n(-c2nc(Nc3ccccc3)nc(-n3nc(C)cc3C)n2)n1 | 15.3
CNc1nc(C)nc(-n2nc(C)cc2C)n1 | -0.69
Cc1cccc(NC(=O)COC(=O)Cc2cccs2)c1C | 4.38
Cc1ccc(C)c(N2CN(CCC3=CCCCC3)CNC2=S)c1 | -4.98
C[C@@H]1O[C@@H](O[C@H]2[C@H](Oc3cc(O)c4c(c3)O[C@H](c3ccc(O)cc3)CC4=O)O[C@H](CO)[C@@H](O)[C@@H]2O)[C@H](O)[C@H](O)[C@H]1O | -0.33
C[C@@H]1O[C@@H](O[C@H]2[C@H](Oc3cc(O)c4c(c3)OC(c3ccc(O)cc3)CC4=O)O[C@H](CO)[C@@H](O)[C@@H]2O)[C@H](O)[C@H](O)[C@H]1O (some centres not stated) | -2.06
CCCCc1nc2cc(C(=O)N3CCCCC3CCNC(C)=O)ccc2o1 (configuration not stated) | 7.94
CCC(CC)c1nnc(NC(=O)c2cc([N+](=O)[O-])ccc2N2CCOCC2)s1 | 5.48
CCN1CCN(C(=S)NC(=O)/C=C/c2cccs2)CC1 | -0.91
O=C(NCCC1=CCCCC1)NC1CCCCC1 | 7.21
NC(=O)NCCC1=CCCCC1 | 7.39

SMILES | inhibition [%]
O=C1N[C@@H](Cc2c[nH]c3ccccc23)COC(=O)[C@@H](Cc2ccc(F)cc2)C/C=C\C[C@H]1CC(=O)N(CCO)Cc1ccccc1 | 4.64
COc1ccc(C(CNC(=O)c2ccc(Br)o2)N2CCN(C)CC2)cc1 (configuration not stated) | 2.14
CC(OC(=O)COc1ccccc1Cc1ccccc1)C(=O)N(C)c1ccccc1 (configuration not stated) | -4.05
CC(=O)Nc1ccc(NC(=O)C(C)OC(=O)COc2ccc(Nc3ccccc3)cc2)cc1 (configuration not stated) | 40.1
CN(CC(=O)Nc1ccc(Cl)cc1)C(=O)C1=COCCO1 | -13.8
Cc1ccc(NS(=O)(=O)c2c(C)[nH]c(C)c2C(=O)N2CCCC2)cc1 | 2.46
Oc1ccccc1N=N/C(=N/Nc1ccccc1O)c1ccccc1 | 10.4
N#C/C(=N/Nc1ccccc1[N+](=O)[O-])C(N)=S | -5.6
COc1ccc(-c2nc(CN3CCCCC3c3cccnc3)c(C)o2)c(F)c1 (configuration not stated) | 3.24
c1ccc(Oc2cccc(OCCCCN3CCCC3)c2)cc1 | 1.38
CN1CCN(C(=O)c2cnn3c2NC(c2ccccc2)CC3C(F)(F)F)CC1 (configuration not stated) | -19.6
CCN(CC)CCCN(Cc1cc2cc3c(cc2[nH]c1=O)OCO3)C(=S)Nc1ccccc1OC | -4.51
CCc1ccc(Nc2n[n+](-c3ccccc3)c(-c3ccc(C(=O)O)cc3)s2)cc1 | 4.87
C[n+]1nc(Nc2ccccc2)sc1-c1ccc(O)cc1 | 4.57
O=C(NCc1cccs1)c1cc(S(=O)(=O)N2CCOCC2)ccc1N1CCCC1 | 5.48
Cc1ccccc1CN1CCN(c2ccc(S(=O)(=O)N3CCCC3)cn2)CC1 | -6.22
COC(=O)C1C(=O)C2=C(CC1C)NC(C)=C(C(=O)OC(C)C)C2c1ccc(C)o1 (configuration not stated) | 2.94
COc1cc(OC)cc(-n2nnnc2SCC(=O)N2CCCC2)c1 | -5.03
COc1ccc(-n2nnnc2S(=O)(=O)Cc2ccc(C(=O)O)cc2)cc1 | -3.99
